High-throughput results from PubChem.
VLA-4 inh: inhibition in a human VLA-4 binding assay | actives 0.2% (n = 330,000) | P13612 | inhibition, % (about 7 µM as worked out from the volumes in the protocol) | VLA-4 expressing cells, ligand binding flow cytometry; in the data active = inhibition above about 50%
LAP4-GFP MLPCN: modulators of TOR pathway LAP4-GFP in S. cerevisiae. S. cerevisiae LAP4-GFP multiplex, flow cytometry GFP, 3 h; median GFP as percent of DMSO wells. GFP response vs DMSO, % at 10 µM. actives 0.34% (n = 320,000). AID 2023;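 active = GFP response vs DMSO above a set limit, about the screen mean plus 3 SD, cut at about 150% in these data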
RPL19A TOR yeast: yeast TOR pathway RPL19A-GFP modulation. S. cerevisiae RPL19A-GFP strain, flow cytometry, 3 h; hits give low values. percent response vs DMSO, % at 10 µM. actives 0.3% (n = 330,000). AID 2025;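 active = percent response vs DMSO below 50%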;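 also: median channel GFP fluorescence of the barcoded RPL19A-GFP strain; ratio of sample median GFP to plate DMSO average so 100% = DMSO; lower means less RPL19A-GFP as with rapamycin TOR inhibition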
AGP1 TOR yeast: modulators of TOR pathway AGP1-GFP in S. cerevisiae | S. cerevisiae AGP1-GFP multiplex flow cytometry, 3 h; GFP as percent of DMSO wells | GFP response vs DMSO, % at 10 µM | actives 0.02% (n = 320,000) | AID 2066;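 active = GFP response relative to DMSO above a set limit, near screen average plus 3 SD, cut at about 150% in these data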;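 also: median GFP channel fluorescence of the gated AGP1 strain per well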
MEP2-GFP yeast: modulators of TOR pathway MEP2-GFP in S. cerevisiae; AID 2016; GFP response vs DMSO, % at 10 µM; actives 0.51% (n = 330,000); S. cerevisiae MEP2-GFP strain, flow cytometry GFP, 3 h; 100% = DMSO control level;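 active = GFP response versus DMSO above a set limit, roughly screen mean plus 3 SD, cut at about 180% in these data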;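 also: median GFP fluorescence of the barcode-gated MEP2-GFP cells per well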
CIT2-GFP yeast: alters CIT2-GFP fluorescence in TOR pathway yeast screen | AID 2029 | S. cerevisiae CIT2-GFP strain, flow cytometry, 3 h; 100 means same as DMSO wells | actives 0.065% (n = 320,000) | GFP response vs DMSO, % at 10 µM;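 active = GFP response relative to DMSO above a set limit, near the screen mean plus 3 SD, cut at about 150% in these data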;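 also: ratio of well median GFP fluorescence to mean of DMSO wells on the plate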
VLA-4 allo CP: confirmation of allosteric modulators of human VLA-4 integrin. actives 2% (n = 1,300). AID 2813. U937 cells, HUTS-21 LIBS mAb binding, flow cytometry; LDV ligand present at threefold Kd. inhibition, % at 6.7 µM. shares compounds with VLA-4 inh; in the data active = inhibition above about 40%;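 also: 0% = ligand without compound and 100% = no ligand background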
Active calls of the source: *; . = not tested or not shown. Most compounds without a hit are left out; they make up all but 1.1% or so of the library.

SMILES	VLA-4 inh	LAP4-GFP MLPCN	RPL19A TOR yeast	AGP1 TOR yeast	MEP2-GFP yeast	CIT2-GFP yeast	VLA-4 allo CP
Cc1ccc(S(=O)(=O)C(NC(=O)c2ccccc2)=C(Cl)Cl)cc1	54*	93	97	99	97	91	-1
CC(NC(=O)/C(C#N)=C/c1ccc(Cl)c([N+](=O)[O-])c1)c1ccccc1 (configuration not stated)	61*	118	79	76	95	81	63*
Cc1ccc(-c2nn3c(C)nnc3c3ccccc23)cc1S(=O)(=O)NCCN1CCOCC1	0	99	98	96	104	105	-10
O=S(=O)(Nc1ncccn1)c1ccc(Cl)cc1	8	92	101	101	104	103	0
CC(=O)Nc1ccc(SC[C@H](Cc2ccccc2)N2CC[C@@H](C(C)(C)C)CCC2=O)cc1	-10	94	94	96	85	101	.
Nc1cc(S(=O)(=O)Nc2ccc(Br)cc2)ccc1Cl	-2	96	93	98	97	106	6
COc1ccc(-c2sc3cc4c(cc3c2-c2ccc(OCCN3CCOCC3)cc2)OCO4)cc1	26	98	86	85	93	76	15
O=C(CS(=O)CC(=O)N(c1ccccc1)C(C(=O)NC1CCCC1)c1cccs1)Nc1ccc(F)cc1 (configuration not stated)	1	83	105	101	106	116	.
COc1ccc(C(=O)c2cc([N+](=O)[O-])ccc2N2CCOCC2)cc1	31	89	91	91	93	93	47*
CN1CCC(N(C)S(=O)(=O)c2ccc(NC(=O)COc3ccc(F)cc3)cc2)CC1	50*	101	97	110	99	109	13
Cc1ccc2oc(=O)n(CC(=O)N3CCOCC3)c2c1	2	100	95	104	98	94	1
Cc1ccc(C(=O)NC(=C(Cl)Cl)S(=O)(=O)c2ccc(C)cc2)cc1	4	102	100	101	100	99	.
CCC(C)NC(=O)CC(NS(=O)(=O)c1ccc(Cl)cc1)c1ccco1 (configuration not stated)	108*	101	101	102	108	111	8
O=C(c1cc(-c2cccnc2)nc2ccc(Br)cc12)N1CCN(c2ncccn2)CC1	1	96	97	97	96	93	-3
CN(C(=O)COC(=O)CCC(=O)c1ccc(F)cc1)C1CCCCC1	3	97	99	100	99	97	.
O=C(COC(=O)/C=C/c1ccc(OC(F)F)cc1)NC1CCCCCC1	1	100	99	101	101	102	.
COc1cccc2cc(C(N)=O)oc12	51*	92	98	104	109	105	-4
Cc1cccc(OCCNC(=O)CCNS(=O)(=O)c2ccc3ccccc3c2)c1	15	91	95	102	105	100	.
O=C(COC(=O)C1CC1)Nc1ccccc1Sc1ccccc1	-3	98	103	100	107	95	.
Cc1cc(NC(=O)c2ccc3c(c2)OCCO3)ccc1NC(=O)c1cc2ccccc2o1	4	107	99	101	113	89	.
COCCCN(C(=O)CCOc1ccc(C)cc1)c1c(N)n(Cc2ccccc2)c(=O)[nH]c1=O	50*	106	97	96	104	94	4
Cc1ccc(/C=C/C(=O)NCCCn2ccnc2)cc1	0	96	96	97	96	99	.
CCOC(=O)N1CCN(S(=O)(=O)c2cc(-c3nn4c(C)nnc4c4ccccc34)ccc2C)CC1	-3	86	92	88	94	77	-2
COCCOC(=O)C1=C(C)NC2=C(C(=O)CC(C)(C)C2)C1c1cccnc1 (configuration not stated)	28	89	101	104	107	95	.
CCC(=O)Nc1nnc(-c2ccc(Cl)s2)o1	45	95	102	94	98	100	0
SMILES	VLA-4 inh	LAP4-GFP MLPCN	RPL19A TOR yeast	AGP1 TOR yeast	MEP2-GFP yeast	CIT2-GFP yeast	VLA-4 allo CP
COc1ccc(CCNC(=O)CCc2cc(OC)c(OC)c(OC)c2)cc1OC	4	87	97	94	96	94	.
COc1ccc(C)cc1NC(=O)c1cc(S(=O)(=O)N2CCCCC2)ccc1N1CCOCC1	14	93	98	99	97	105	-5
O=C(CSc1nnc(Nc2ccccc2)s1)NN1C(=O)NC2(CCCCC2)C1=O	49	101	104	102	107	105	-8
COc1ccc(NC(=O)CN(C)C(C)C(=O)NC(=O)NC2CCCCC2)cc1 (configuration not stated)	-9	94	91	90	95	92	.
CC(C)(C)c1ccc(NC(=O)CCNC(=O)c2ccco2)cc1	50*	93	105	101	108	105	5
CCN(C[C@H]1N[C@@](Cc2ccccc2)(C(=O)OC)[C@H]2C(=O)N(Cc3ccccc3)C(=O)[C@@H]12)C(=O)c1ccccc1	50*	99	104	106	104	110	4
CCOC(=O)NC(=O)/C(C#N)=C/c1ccc(N(C)C)cc1	-16	109	100	99	100	96	2
Cc1ccc(CNC(=O)CN(C(=O)C2(C)CC(=O)N=C3C=CC=CN32)c2cccc(C)c2C)cc1 (configuration not stated)	3	103	104	104	103	99	.
O=C(Nc1ccc2c(c1)C(=O)N(c1ccccc1)C2=O)c1cccs1	50*	90	98	98	101	100	0
CN1CCN(C(c2ccc(Br)cc2)c2cc(Cl)c3cccnc3c2O)CC1 (configuration not stated)	12	129	63	42	128	110	.
COc1cccc(CN2CC(C(=O)N(C)CC3CCOCC3)CCC2=O)c1 (configuration not stated)	17	97	98	97	95	95	.
N#CCc1ccc(NC(=O)Cn2c(=O)oc3ccccc32)cc1	14	94	110	103	110	104	-15
COC(=O)c1c(C)[nH]c(C(=O)C(C)OC(=O)C2CC2C)c1C (configuration not stated)	-15	102	103	101	102	104	-7
O=C(Nc1ccc2oc(-c3ccccc3)nc2c1)c1ccc2c(c1)OCCO2	60*	105	96	100	98	87	2
